Assay outcomes (PubChem BioAssay)
TEAD-YAP inh: TEAD-YAP interaction inhibition; actives 1.4% (n = 640,000); inhibition, % at 9.12 µM; AID 1259422; HEK-TIYL cells, TEAD-Gal4/YAP UAS-luciferase luminescence; in the data active means inhibition above about 32%
FBW7 activator: human FBW7 E3 ligase activation, primary screen. Q969H0. normalized activity (activation), % at 26.1 µM. actives 0.13% (n = 650,000). AID 1259310. AlphaScreen FBW7–phospho-cyclin E peptide binding, activator screen; in the data active means normalized activity above about 1.9%;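 further: purified mutant Fbw7 with reduced substrate affinity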
GPR151 activ: activates the human receptor GPR151; Q8TDV0; PathHunter beta-arrestin GPR151 cells, luminescence; activation, % at 11.2 µM; actives 1% (n = 650,000); in the data active means activation above about 4.9%
Target sequence (Q8TDV0 whole entry, looked up): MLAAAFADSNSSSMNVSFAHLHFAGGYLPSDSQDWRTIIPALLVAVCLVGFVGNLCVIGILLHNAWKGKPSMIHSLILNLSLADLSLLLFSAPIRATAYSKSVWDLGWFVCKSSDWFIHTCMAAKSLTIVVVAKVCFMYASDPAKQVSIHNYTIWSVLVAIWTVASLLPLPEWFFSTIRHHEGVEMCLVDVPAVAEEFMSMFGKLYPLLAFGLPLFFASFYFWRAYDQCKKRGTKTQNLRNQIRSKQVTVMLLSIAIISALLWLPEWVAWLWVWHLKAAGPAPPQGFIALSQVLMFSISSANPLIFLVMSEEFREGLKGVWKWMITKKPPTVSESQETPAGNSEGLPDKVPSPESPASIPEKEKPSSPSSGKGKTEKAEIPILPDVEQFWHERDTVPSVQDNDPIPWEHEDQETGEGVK
MITF inh: human MITF inhibition, primary screen; O75030; AlphaScreen MITF homodimerization, bead proximity signal; inhibition, % at 2.6 µM; actives 0.91% (n = 650,000); in the data active means inhibition above about 50%
MITF confirm: human MITF inhibition, confirmation; shares compounds with MITF inh; AID 1259372; inhibition, % at 2.6 µM; actives 16% (n = 4,700); AlphaScreen MITF homodimerization, biotin/His-MITF beads;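 active means inhibition above a cutoff derived from the DMSO control wells, cut at about 28% in these data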;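 further: inhibitors lower the bead chemiluminescence by keeping MITF from dimerizing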
AlphaScreen DR: counter-screen: compounds optically interfering with AlphaScreen | actives 6% (n = 480) | IC50, µM | AlphaScreen optical interference counterscreen, cell-free | shares compounds with MITF inh; call rule not given here
AlphaScreen intf2: AlphaScreen optical interference, counter-screen; AID 1259376; LysRS AlphaScreen counterscreen, signal interference, triplicate; actives 7.6% (n = 4,700); inhibition, % at 2.6 µM; shares compounds with MITF inh;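 active means inhibition above a cutoff derived from the DMSO control wells, cut at about 30% in these data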
Of the large screens only hits and unclear results are named; the others gave an inactive call (follow-up assays come after a bar, where shown). A selection: hits, their analogues and other compounds. The true share with any hit is near 3.5%.

Cc1[nH][nH]c(=O)c1C(c1ccccc1OCc1ccc(Br)cc1)c1c(C)[nH][nH]c1=O	MITF inh 66 | MITF confirm 46 | AlphaScreen intf2 inactive
O=C(Nc1cccc(Cl)c1Cl)c1cc2nc(-c3ccc(Cl)cc3)cc(C(F)(F)F)n2n1	none
COc1cccc(CN2CCN(Cc3ccc(F)cc3)CC2)c1OC	MITF inh 79.7 | MITF confirm inactive | AlphaScreen intf2 inactive
O=C(Nc1nnc(C23CC4CC(CC(C4)C2)C3)s1)c1cccs1	TEAD-YAP inh 33
C/C(CC(=O)NC1CCCCC1)=N\NC(=O)COc1ccc(C)cc1Br	none
Cc1ccc(N=C2NC(=O)CC(C(=O)Nc3ccc(Cl)cc3)S2)cc1C (stereo not drawn)	MITF inh 78 | MITF confirm inactive | AlphaScreen intf2 inactive
C=CCc1cc(C)ccc1OCCNCCOC	MITF inh 53.3 | MITF confirm inactive | AlphaScreen intf2 inactive
CCOC(=O)COc1ccc(C=O)cc1OCC	MITF inh 76.2 | MITF confirm inactive | AlphaScreen intf2 inactive
O=C(c1ccncc1)N1CCN(Cc2ccccc2C(F)(F)F)CC1	MITF inh 69.5 | MITF confirm inactive | AlphaScreen intf2 inactive
COc1cccc(C2(CC(=O)N3CCN(C)C(C)C3)CC(=O)N(CCN(C)C)C2=O)c1 (stereo not drawn)	none
COc1ccc(CN2CCN(Cc3ccc(Cl)cc3)CC2)c(OC)c1OC	MITF inh 82 | MITF confirm inactive | AlphaScreen intf2 inactive
c1cc(-n2cnc(N3CCOCC3)n2)ccc1Nc1ncc2cc(-c3cn[nH]c3)ccc2n1	none
CCOc1ccc(CN2CCN(Cc3ccc(OC)cc3OC)CC2)cc1	MITF inh 68 | MITF confirm inactive | AlphaScreen intf2 inactive
O=C(Oc1ccccc1)n1c(=O)oc2ccc(S(=O)(=O)N3CCCCC3)cc21	none
Cc1ccnc(NC(=S)NC(=O)c2ccc(Cl)cc2)c1	none
Cc1ccc(N2C(=O)/C(=C/c3ccco3)C(=O)NC2=S)cc1	none
Cc1nc2c(-c3ccccc3)c(C)nn2c(C)c1CCC(=O)NCCN1CCN(C)CC1	none
O=C(CCC(=O)c1ccc(F)cc1)NCc1ccccc1	none
O=C(c1ccc(N2CCC(NCc3cc(-c4ccccc4)on3)CC2)cc1)N1CCOCC1	none
COCC(=O)n1nc(NCc2ccc(OC)cc2)nc1NCc1ccc(OC)cc1	none
CCOc1ccccc1C(=O)Nc1ccc2c(c1)C(=O)Nc1ccccc1O2	MITF inh 52.8 | MITF confirm inactive | AlphaScreen intf2 inactive
COc1cc(C2C(C#N)=C(N)OC3=C2C(=O)CCC3)cc(OC)c1OC (stereo not drawn)	none
COc1ccc(CN2CCN(CCOc3ccc([N+](=O)[O-])c(C)c3)CC2)c(OC)c1OC	MITF inh 83 | MITF confirm inactive | AlphaScreen intf2 inactive
C=CSc1sc(Cl)c(N2CCOCC2)c1[N+](=O)[O-]	none
O=C(Cn1nc2ccccc2n1)N/N=C/c1ccccc1F	MITF inh 54.1 | MITF confirm inactive | AlphaScreen intf2 inactive
Cc1ccc(CN2CCN(C/C=C/C(C)C)CC2CCO)o1 (stereo not drawn)	none
Cc1[nH]c2c(-n3c(C)cc(C(F)(F)F)cc3=O)cccc2c1C	MITF inh 53 | MITF confirm inactive | AlphaScreen intf2 inactive
O=[N+]([O-])c1ccc(S(=O)(=O)N2CCN(Cc3ccccc3Cl)CC2)cc1	MITF inh 62 | MITF confirm inactive | AlphaScreen intf2 inactive
COc1cccc(C(=O)N2CCN(Cc3ccc(Br)cc3)CC2)c1	MITF inh 61 | MITF confirm inactive | AlphaScreen intf2 inactive
N#Cc1c(N)nc(SCC(=O)O)c(C#N)c1-c1ccc(O)cc1	none
CS(=O)(=O)NCCSc1nnnn1-c1ccccc1	MITF inh 55 | MITF confirm inactive | AlphaScreen intf2 inactive
CCN1CCN(CCCN2C(=S)N(c3ccc(Cl)cc3)C(=O)C2CC(=O)Nc2ccc(OC)cc2)CC1 (stereo not drawn)	none
CC(=O)N1CCc2cccc(NC(=O)NS(=O)(=O)c3ccc(C)cc3)c21	none
Cc1c(NC(=O)c2csc3c2CCC(C)C3)c(=O)n(-c2ccccc2)n1C (stereo not drawn)	none
CCOc1ccc(CN2CCN(Cc3ccc(OC)c(OCc4ccccc4)c3)CC2)cc1	MITF inh 69 | MITF confirm inactive | AlphaScreen intf2 inactive
Cc1cc(Nc2ccc(F)cc2F)n2nc(C)nc2n1	none
C/C(=N/NC(=O)c1ccccc1N)c1cccs1	none
NC(=O)c1cccc(-c2cnn3c(N4CCCCC4CCO)ccnc23)c1 (stereo not drawn)	none
O=C(c1ccccc1)c1cc(Cl)ccc1NCN1C(=O)c2cccc([N+](=O)[O-])c2C1=O	none
CCCOc1ccc(NC(=O)CC2C(=O)N(c3ccc(Cl)cc3)C(=S)N2Cc2cccnc2)cc1 (stereo not drawn)	none
